Only some compounds are listed: those with a hit (about 1.8% of all), similar ones and a draw of the others.
DSG3 Ab inh – inhibitors of pemphigus antibody binding to DSG3, primary screen, biochemical, bead-based, flow cytometry, scFv-GFP; Desmoglein-3 (Homo sapiens), P32926; 310,000 compounds, 0.48% hits; DSG3-coupled beads, scFv-anti-DSG3-GFP binding; active compounds read low; AID 588358, 2011; binding (percent of control), % at 10 µM;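 active means binding more than 3 SD below its plate's average and above zero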;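 further: hits lower antibody fragment binding to DSG3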
HDAC3 inh – HDAC3 deacetylase inhibitors, primary screen, biochemical, fluorescence, cell-free homogeneous; Histone deacetylase 3 (Homo sapiens), O15379; recombinant HDAC3, fluorogenic peptide/trypsin coupled; inhibition, % at 8.3 µM; 320,000 compounds, 0.15% hits; AID 2718, 2010; in the data active means inhibition above about 26%, passing the limit was not always enough
PKD1 kinase inh – inhibitors of human PKD1 kinase, biochemical, fluorescence polarization; Serine/threonine-protein kinase D1 (Homo sapiens), Q15139; PKD1 kinase fluorescence polarization assay; inhibition, % (test concentration not listed); 200,000 compounds, 0.056% hits; AID 797, 2007
VLA-4 inh – inhibition in human VLA-4 binding assay, primary screen, VLA-4 allosteric modulator project, MLPCN library, flow cytometry, VLA-4 expressing cells | Integrin alpha-4 (Homo sapiens), P13612 | ligand binding flow cytometry | inhibition, % (about 7 µM as worked out from the volumes in the protocol) | 330,000 compounds, 0.2% hits | AID 2557, 2010
LANA-H2A inh – blockers of LANA interaction with H2A/H2B – biochemical, FP readout, HTS, primary screen | Protein LANA1 (Human herpesvirus 8 type P (isolate GK18)), Q9QR71 | cell-free LANA-H2A/H2B peptide, fluorescence polarization | inhibition, % (no concentration beside the values) | 320,000 compounds, 0.6% hits; in the data active means inhibition mostly above about 10%, no sharp cut-off; inactive means mostly below about 6.7%
GRK2 inh – compounds blocking aptamer binding on GRK2 – biochemical, human GRK2, bead flow cytometry, HTS, primary screen | Beta-adrenergic receptor kinase 1 (Homo sapiens), P25098 | FAM-aptamer displacement from GRK2 | inhibition of aptamer binding, % at 10 µM | 330,000 compounds, 0.59% hits | AID 488847, 2010;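 active means inhibition of aptamer binding above 40%, roughly 3 SD of noise, on plates passing a quality check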;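 further: median bead fluorescence of bound FAM aptamer so fluorescent compounds give negative values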
PKD FP artifact – fluorescence polarization interference in PKD1 assay, artefact control for PKD1 inhibitor project, biochemical, 140K library | inhibition, % at 10 µM | 85 tested, under 10 active | shares compounds with PKD1 kinase inh | PKD1 FP assay interference counter-screen; call rule not given here
Numbers stand for hits; – = inactive; · = no result shown. Unless noted, no stated cut-off is given here; in the data, active means inhibition above about 50%; inactive means the rest.

SMILES	DSG3 Ab inh	HDAC3 inh	PKD1 kinase inh	VLA-4 inh	LANA-H2A inh	GRK2 inh	PKD FP artifact
CC(=O)Nc1ccc2c(c1)c1ccccc1n2C(C)=O	–	–	59.0	–	–	–	–
CCCNC(=O)CN(c1ccc(F)cc1)S(=O)(=O)c1ccc2c(c1)OCCO2	–	–	56.2	–	–	–	–
COC(=O)Nc1sc(C)nc1-c1ccccc1	–	–	–	–	–	–	·
CCC(=O)N(Cc1ccco1)c1nc(-c2ccc(OC)cc2)cs1	–	–	–	–	–	–	·
Cc1cccc(-n2cnc3cc(C(=O)N4CCc5ccccc54)ccc32)c1	–	–	–	–	–	–	·
CC(/C=N/NC(=O)c1cnccn1)=C\c1ccco1	–	–	·	–	–	–	·
Cn1c(=O)c(NCCO)c2c3c(cccc31)C(=O)c1ccccc1-2	–	–	144.0	–	184.9	–	99.5
C[C@H](NC(=O)c1ccccc1)C(=O)N1CCN(c2ccccc2)CC1	–	–	·	–	–	–	·
O=C(Cn1nc(C(=O)O)c2ccccc2c1=O)Nc1ccccc1C(F)(F)F	–	–	·	–	–	–	·
Cc1c(F)cccc1NS(=O)(=O)c1ccc2c(c1)c(C)cc(=O)n2C	–	–	·	–	–	–	·
Cc1c(C(=O)N/N=C/c2ccc(O)c(Br)c2)sc(N)c1C#N	–	–	76.2	–	–	–	–
COc1cc(/C(C)=C/c2ccccc2)c2c(c1)oc1ccccc12	·	–	·	–	–	–	·
Cc1c(N/N=C(\C#N)C(=O)c2ccc(Cl)cc2)c(=O)n(-c2ccccc2)n1C	–	–	62.5	–	–	–	–
O=S(=O)(c1cccc2cnccc12)N1CCCNCC1	–	–	103.8	–	–	–	–
COc1ccc(C2C(C(=O)c3cccs3)=C(O)C(=O)N2c2nncs2)cc1 (stereo unspecified)	–	–	67.0	–	30.4	–	–
Oc1ccc(/C=N/NC(=S)Nc2cccnc2)c(O)c1	·	–	–	–	–	–	·
Cc1c(O)ccc2c(CC(=O)N[C@@H](Cc3ccc(O)cc3)C(=O)O)cc(=O)oc12	–	–	·	–	–	–	·
O=C1c2ccccc2-c2onc3ccc(NCc4ccco4)c1c23	57.7	–	60.3	–	110.9	–	–
CCOC(=O)N1CCN(c2cc(NCCC(=O)O)c3c4c(onc24)-c2ccccc2C3=O)CC1	–	–	56.3	–	36.6	–	–
O=C(Nc1ccccc1)ON=C1c2ccccc2-c2ccccc21	–	–	50.5	–	–	–	–
C/C=C(/C)C(=O)Nc1cccc(C2=NOC3(C2)C[C@@H](C(N)=O)N(C(=O)CC)C3)c1 (stereo partly specified)	–	–	·	–	–	–	·
CCOC(=O)C1(Cc2cccc(Cl)c2)CCCN(C(=O)c2ccco2)C1 (stereo unspecified)	·	–	·	–	–	–	·
Cc1ccc(S(=O)(=O)NC2CC2)cc1	–	–	·	–	–	–	·
O=C(Nc1ccc(CN2CCOCC2)cc1)c1ccc(-c2cccc(Cl)c2)o1	–	–	86.0	–	–	–	–
CCOc1ccc2noc3c2c1C(=O)c1ccccc1-3	–	–	97.4	–	44.4	–	62.4
CC(=O)c1c(C(C)=O)c(C)n(-c2nc(-c3ccc(C)c(C)c3)c(C)s2)c1C	·	–	–	–	–	–	·
CC1CCCC(C)N1C(=O)Cn1cc(/C=C2/C(=O)Nc3ccccc32)c2ccccc21 (stereo unspecified)	–	–	51.5	–	–	–	–
O=C(Nc1ccccc1Cl)ON=C1c2ccccc2-c2ccccc21	–	–	60.6	–	–	–	–
